Screening data: PubChem BioAssay, National Center for Advancing Translational Sciences (NCATS)
Menin MLL FP TR – qHTS Assay for Inhibitors Targeting the Menin-MLL Interaction in MLL Related Leukemias: Competition With Texas Red Labeled MLL-derived Mutant Peptide | Menin + Texas Red MLL mutant peptide, fluorescence polarization | 270,000 compounds, 0.23% hits | AID 1768, 2009 | Potency, µM (top dose mostly 61.6 µM), usual class: inhibitors; active means well fitted inhibition curve with a large enough effect in the polarisation, with a control signal flat, not every such curve was filed as active; inconclusive means small, poorly fitted or top-dose-only effect, or effect the other way, or a change in a side signal; inactive means no such curve, though single readings can be large or run the other way; the % refers to the polarisation
KCNH2 3.1 block – qHTS for Inhibitors of KCHN2 3.1: Mutant qHTS. activity change, % (tested at about 1.8 µM). U2OS KCNH2 3.1, thallium flux FluxOr; stronger effect = lower value. AID 720553, 2013. 340,000 compounds, 0.95% hits. Potassium voltage-gated channel subfamily H member 2, brain isoform KCNH2 3.1 (human);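 active means maximum activity change below -70%; inconclusive means maximum activity change from -70% to -50%; inactive means maximum activity change above -50%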;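 further: thallium influx rate constant from kinetic fluorescence after stimulation buffer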
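Normalized rate constant (relative to positive and negative DMSO controls) derived from a 2 min kinetic fluorescence read after stimulation; U2OS cells expressing the 3.1 isoform via virus at 1.77 x 10^8 /mL.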
hERG WT inh – qHTS for Inhibitors of KCHN2 3.1: Wildtype qHTS | Voltage-gated inwardly rectifying potassium channel KCNH2 (Homo sapiens), Q12809 | U2OS, BacMam KCNH2, thallium flux FluxOr; stronger effect = lower value | activity change, % at 1.84 µM | 340,000 compounds, 0.37% hits;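 active means maximum activity change below -70%; inconclusive means maximum activity change between -70% and -50%; inactive means maximum activity change above -50%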
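U2OS cells transduced with wild-type KCNH2 virus are loaded with FluxOr dye for 45 min, and thallium flux is measured in kinetic reads before and after stimulation buffer. Rate constants are normalized to DMSO controls.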
Menin MLL FP FL – qHTS Assay for Inhibitors Targeting the Menin-MLL Interaction in MLL Related Leukemias: Competition With Fluorescein Labeled MLL-derived Peptide; FP activity change, % at 61.4 µM; 290,000 tested, under 10 active; AID 1766, 2009; Fluorescence polarization, fluorescein-MLL peptide displacement from menin; active means well fitted curve in the direction sought with a large enough effect in the polarisation, not every such curve was filed as active; inconclusive means small, poorly fitted or top-dose-only effect, or effect the other way, or a change in a side signal; inactive means no such curve, though single readings can be large or run the other way; the % refers to the polarisation
MLL CXXC-DNA inh – qHTS Fluorescence Polarization Assay for Inhibitors of MLL CXXC domain - DNA interaction | Potency, µM (series often up to 115 µM), hits mostly inhibitors | AID 2662, 2010 | MLL-CXXC / FITC-HOXA9 DNA fluorescence polarization | Histone-lysine N-methyltransferase 2A (Homo sapiens), Q03164 | 290,000 compounds, 0.037% hits; active means well fitted inhibition curve with a large enough effect in the polarisation, with a control signal flat, not every such curve was filed as active; inconclusive means small, poorly fitted or top-dose-only effect, or effect the other way, or a change in a side signal; inactive means no such curve, though single readings can be large or run the other way; the % refers to the polarisation
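Purified MLL-CXXC (added from a 7 uM solution) was preincubated 5 min at ambient with pinned compounds in 50 mM Tris-HCl pH 7.5, 50 mM NaCl, 1 mM DTT, 0.05% BSA. Fluorescein-labeled HOX-A9 DNA (50 nM solution) followed, 30 min, then polarization read.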
Hits are given with their value; n = inactive; u = inconclusive; x = no result given; [ ] = another dose, or the depositor's remark. Rows were chosen to be rich in hits. Some 1.1% of all compounds tested hit in one or more screens of this group.

SMILES	Menin MLL FP TR	KCNH2 3.1 block	hERG WT inh	Menin MLL FP FL	MLL CXXC-DNA inh
CC(C)C[C@H]1CNC(=S)N1CC1CCCN1C[C@H](Cc1ccc(O)cc1)N1C[C@H](Cc2ccccc2)N(CC2CCCCC2)C1=S (stereo partly drawn)	x	n	n	x	x
CSc1ccc(CN(C)CC(=O)N(C)CC(=O)Nc2ccccc2Br)cc1	x	n	n	x	x
O=c1[nH]nc(-c2ccccc2)c2ccccc12	x	-113.0	n	n	n
CCN(CC)c1ccc2cc(-c3nc4ccccc4n3C)c(=O)oc2c1	n[11.7 µM]	n	n	u	u
COc1ccc(NC(=O)CSc2nnc(N)s2)cc1	n	n	n	n	n
FC(F)Sc1ccc(NC(=S)NCc2ccccc2)cc1	u	n	n	n	n
CCOC(=O)c1sc2ncn(CC(=O)NCC3CCCO3)c(=O)c2c1C (stereo not drawn)	n	-180.5	n	n	n
COc1cc(/C=N/NC(=O)c2cc(-c3cccn3C)n[nH]2)cc(OC)c1OC	n	n	n	n	n
O=c1c(-c2ccc(F)c(F)c2)nc2cncnc2n1C1CC1	n	x	x	n	x
C=CCOc1ccc(C2OC34CCCCC3C(C#N)(C#N)C2(C#N)C(=N)O4)cc1 (stereo not drawn)	n	n	n	u	n
COc1cccc(/C=N/NC(=O)c2cc(-c3cccn3C)n[nH]2)c1	35µM	n	n	n	n
COc1ccc(C(CCNCc2ccc(N(C)C)cc2)c2ccccc2)cc1 (stereo not drawn)	u	-85	n	n	u
Cc1onc(-c2ccccc2Cl)c1C(=O)Nc1ccccc1O	n	n	n	n	n
Cc1ccc(F)cc1-c1ccc(C(=O)N=C(N)N)o1	n	x	x	n	x
Cc1csc(=O)n1CCC(=O)OCC(=O)NNC(=O)c1ccccc1	x	n	n	x	x
Nc1nnc(CC(=O)N/N=C/c2ccc(-c3cccc(C(=O)O)c3)o2)s1	x	n	n	n	n
O=C(COC(=O)CNC(=O)c1ccccc1)NC12CC3CC(CC(C3)C1)C2	x	n	-80.9	x	x
CCN1/C(=C/c2ccc3cc(C)ccc3[n+]2CC)Sc2ccccc21	u	n	n	u	u
CCn1c(COc2ccccc2)nnc1SCC(=O)NC1CCCCC1	n	n	-176	n	n
Cn1c(C(=O)N2CCN(c3ccc([N+](=O)[O-])cc3)CC2)cc2c(=O)[nH]c3ccccc3c21	n	-96	-71	n	n
CC(C#N)Sc1ccc(S(=O)(=O)N2CCCC2)cn1 (stereo not drawn)	x	n	n	x	x
COC(=O)c1ccccc1-c1ccc(/C=N/NC(=O)c2cc3ccccc3o2)o1	n	n	n	n	n
COc1ccc(CN(C2CCCC2)S(=O)(=O)c2ccc(-n3cnnn3)cc2)cc1	u	-71	n	n	n
CCCCCCCC(=O)N/N=C/c1ccc(Br)cc1	n	-82.5	n	n	n
Cc1ccc(C)c(N2CCN(CCCNC(=O)CCC(=O)N3CCOc4ccc(Cl)cc43)CC2)c1	x	x	x	x	n
SMILES	Menin MLL FP TR	KCNH2 3.1 block	hERG WT inh	Menin MLL FP FL	MLL CXXC-DNA inh
CCC(=O)N(CCC(Cc1ccccc1)c1ccc2c(c1)OCO2)Cc1ccccc1F (stereo not drawn)	u	-79	n	n	n
Cc1cc(C)cc(OCC(=O)O/N=C(\N)c2cccnc2)c1	x	n	n	n	n
FC(F)(F)c1ccccc1-c1ccc2ncnc(NCc3cccs3)c2c1	n	x	x	n	x
O=C(NCc1ccccc1)c1onc(CSc2ccc(F)cc2)c1C(=O)NCCCN1CCOCC1	n	-81	u	n	n
c1ccc(-c2ccc(N3CCCC4(CCNCC4)C3)cc2)cc1	n	x	x	n	x
CCOC(=O)N1CCN(C(=S)NC(=O)c2ccnn2C)CC1	n	n	n	n	n
O=C(COC(=O)c1ccccc1Cl)NC(=O)NCc1ccccc1	n	-226	-139	n	n
CC(C)Cn1c(N2CCN(CC(=O)Nc3ccc(Cl)cc3)CC2)nc2ccccc21	n	-74	n	n	n
COc1cc(O)c2c(c1)oc(=O)c1c3cc(O)c(O)cc3oc21	u	x	x	n	x
CCn1c(CC(=O)Nc2ccccc2)nnc1SCC(=O)NC1CCCC1	n	n	n	n	n
Cc1cc(NC(=O)CCN2C(=O)C3C4C=CC(C4)C3C2=O)c2ccccc2n1 (stereo not drawn)	n	-138	-133	n	n
C=CC[n+]1ccc(/C=C2\C=Cc3cc(C)ccc3N2CC)c2ccccc21	u	-115	n	n	u
COc1ccc(CCN(C)C(=O)c2cc(S(=O)(=O)N3CCCCC3)ccc2Cl)cc1OC	x	n	n	x	x
Cc1ccc(S(=O)(=O)N2CCN(C(=O)COC(=O)CSc3cc(C)ccc3C)CC2)c(C)c1	x	n	n	x	x
COc1cc(C(=O)OCC(=O)NCCC2=CCCCC2)ccc1OCC(C)C	x	n	n	x	x
CCOc1ccc(S(=O)(=O)Nc2c(C)n(C)n(-c3ccccc3)c2=O)cc1	n	n	-197	n	n
COc1ccc(Cn2nnnc2C(c2ccc(C)cc2)N2CCN(C3CCCC3)CC2)cc1 (stereo not drawn)	n	-73.3	n	n	n
O=C(c1ccccc1)c1c(-c2ccccc2)[nH]n(-c2ccccc2)c(=O)c1=O	x	n	n	x	x
COC(=O)c1cc(C(=O)c2cc(Cl)ccc2O)coc1=N	n	n	-172	n	n
CCOC(=O)N1CCN(C(=S)NC(=O)c2ccc(F)cc2)CC1	n	-73	n	n	n
COc1ccc(CCNC(=O)CC2(CC3=NS(=O)(=O)c4ccccc4N3)CCCC2)cc1OC	x	n	n	x	n
CCN(CC)C(=O)C1=C(C)N(CCC2=CCCCC2)C(=O)C(CC(=O)NC(c2ccccc2)c2ccccc2)C1 (stereo not drawn)	x	n	-87.7	x	x
Cc1ccc2c(CN3CCN(CCO)CC3)cc(=O)oc2c1	n	n	n	n	n
CC(C)c1ccc(/C=C(\NC(=O)c2ccccc2)C(=O)NCCCn2ccnc2)cc1	x	-102	n	x	n
CN1CCN(/N=C/c2ccc(N(c3ccccc3)c3ccccc3)cc2)CC1	u	-72	n	n	n
SMILES	Menin MLL FP TR	KCNH2 3.1 block	hERG WT inh	Menin MLL FP FL	MLL CXXC-DNA inh
CCCCCC(O)(CCN1CCCCC1)c1ccc(OCC)cc1 (stereo not drawn)	n	-114	-99	n	u
O=C(NCc1ccccc1Cl)C1CCN(C(=O)c2ccco2)CC1	n	n	n	n	n
O=C(Nc1ccc(CN2CCOCC2)cc1)c1ccc(-c2cc(Cl)ccc2Cl)o1	n	-75.8	n	n	n
COc1ccc(S(=O)(=O)N2CCOCC2)cc1NC(=O)CCCOc1ccc(C(C)=O)cc1	x	n	n	x	x
CC(=NNc1ccccc1)C(C)=NNc1ccccc1	x	-71.0	n	x	x
O=C(NC12CC3CC(CC(C3)C1)C2)c1ccccc1	n	n	n	n	n
